# Reference: PubChem BioAssay (EPA / NIEHS)
# Inconclusive results are not listed. Active and inactive are the calls of the source. How the source made its calls, unless noted: active means hit-call score of the fitted dose curve at least 0.9, where 1 is the maximum; inconclusive means response in the unintended direction; inactive means score below 0.9.
# How the values were obtained:
# [1] = Tanguay_ZF_120hpf_CFIN_legacy: (Legacy) Oregon State University Tanguay Lab 120 Hour Post-fertilization zebrafish Assay for Caudal Fin Malformation (AID 2283649)
# Summary of the method: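 Binary brightfield scoring of caudal fin defects at 120 hpf after static, light-shielded exposure at 28C from 6 hpf. Tropical 5D embryos, chorion removed with pronase at 4 hpf, final DMSO 0.64%.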
# [2] = Tanguay_ZF_120hpf_PIG_legacy: (Legacy) Oregon State University Tanguay Lab 120 Hour Post-fertilization zebrafish Assay for Pigmentation Malformation (AID 2283650)
# Summary of the method: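 Dechorionated Tropical 5D wild-type embryos, one per well from 6 hpf, statically exposed at 28C in the dark until 120 hpf, 0.64% DMSO final. Pigmentation scored present/absent by brightfield microscopy; dead embryos not scored; fitted versus DMSO.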
# [3] = Tanguay_ZF_120hpf_CIRC_legacy: (Legacy) Oregon State University Tanguay Lab 120 Hour Post-fertilization zebrafish Assay for Circulatory Malformation (AID 2283651)
# Summary of the method: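 Using wild-type Tropical 5D zebrafish, we exposed dechorionated embryos from 6 to 120 hpf in embryo medium with 0.64% DMSO. Circulatory defects were scored as present or absent; 5uM trimethyltin chloride served as positive control.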
# [4] = read-out: kallikrein-3 (KLK3), KLK3 (gene 354); assay: LTEA_HepaRG_KLK3: Life Technologies and Expression Analysis (LTEA) Assay for kallikrein-3 (KLK3) using HepaRG (AID 2283652; active means hit-call score of the fitted dose curve at least 0.9, where 1 is the maximum; inactive means score below 0.9); conditions: mRNA level, 48 h; actives raise or lower the signal
# Summary of the method: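 Differentiated human HepaRG cells in serum-free induction medium exposed 48 h in duplicate, eight-point half-log series from 100 uM in 0.5% DMSO. KLK3 mRNA by qRT-PCR, normalised to ACTB, GAPDH, POLR2A; bidirectional fit versus DMSO.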
# [5] = read-out: solute carrier (SLC22A6), SLC22A6 (gene 9356); assay: LTEA_HepaRG_SLC22A6: Life Technologies and Expression Analysis (LTEA) Assay for solute carrier (SLC22A6) using HepaRG (AID 2283653; active means hit-call score of the fitted dose curve at least 0.9, where 1 is the maximum; inactive means score below 0.9); conditions: mRNA level, 48 h; actives raise or lower the signal
# Summary of the method: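 SLC22A6 transcript was measured by TaqMan qRT-PCR, normalized to three housekeeping genes, after 48 h duplicate exposure of HepaRG cells (100 uM top, half-log steps, 0.5% DMSO); bidirectional fit against vehicle.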
# [6] = Tanguay_ZF_120hpf_NC_legacy: (Legacy) Oregon State University Tanguay Lab 120 Hour Post-fertilization zebrafish Assay for Notochord and Tail Malformation (AID 2283656)
# Summary of the method: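 Dechorionated 5D zebrafish, 1/well from 6 hpf; static exposure to 120 hpf, 28C, sealed, dark; final DMSO 0.64% v/v. NC scored binary (present/absent); dead embryos not scored. Fit vs DMSO baseline, gain direction.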
# [7] = read-out: solute carrier (SLC10A1), SLC10A1 (gene 6554); assay: LTEA_HepaRG_SLC10A1: Life Technologies and Expression Analysis (LTEA) Assay for solute carrier (SLC10A1) using HepaRG (AID 2283657; active means hit-call score of the fitted dose curve at least 0.9, where 1 is the maximum; inactive means score below 0.9); conditions: mRNA level, 48 h; actives raise or lower the signal
# Summary of the method: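 HepaRG cells (single lot) exposed 48 h in serum-free induction medium, 8-point half-log series from 100 uM top in 0.5% DMSO, duplicate. SLC10A1 mRNA by qRT-PCR normalised to ACTB, GAPDH, POLR2A; bidirectional fit versus DMSO.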
# [8] = read-out: matrix metalloproteinase-1 (MMP1), MMP1 (gene 4312); assay: LTEA_HepaRG_MMP1: Life Technologies and Expression Analysis (LTEA) Assay for matrix metalloproteinase-1 (MMP1) using HepaRG (AID 2283658; active means hit-call score of the fitted dose curve at least 0.9, where 1 is the maximum; inactive means score below 0.9); conditions: mRNA level, 48 h; actives raise or lower the signal
# Summary of the method: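 qRT-PCR (TaqMan, Fluidigm arrays) of MMP1 transcript, normalized against three housekeeping genes and fitted in both directions relative to 0.5% DMSO vehicle. Human HepaRG cultures received duplicate 48 h exposures across 8 points, highest 100 uM with half-log steps.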
# [9] = read-out: ABC Transporter (ABCB1), ABCB1 (gene 5243); assay: CLD_ABCB1_6hr: CellzDirect (CLD) Gene Expression Assay for ABC Transporter (ABCB1) at 6 hours (AID 2283659);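 further: hits raise ABCB1 transcript above the DMSO vehicle baseline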
# Summary of the method: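 Primary human hepatocytes (two donor preparations) dosed daily for two days with chemicals at multiple concentrations, 0.2% DMSO vehicle; harvested 6 h post-dose. ABCB1 mRNA induction quantified by qNPA chemiluminescence; gain-of-signal fitted versus DMSO.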
# [10] = read-out: Broad substrate specificity ATP-binding cassette transporter ABCG2 (Homo sapiens) (UniProt Q9UNQ0); assay: CLD_ABCG2_6hr: CellzDirect (CLD) Gene Expression Assay for ABC Transporter (ABCG2) at 6 hours (AID 2283660)
# Summary of the method: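 Primary human hepatocytes dosed daily with chemicals at multiple concentrations (0.2% DMSO vehicle), harvested 6 h after dosing. ABCG2 mRNA induction read by quantitative nuclease protection assay (qNPA) chemiluminescence; gain of signal fitted against DMSO baseline.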
# [11] = read-out: xenobiotic metabolism (CYP1A1), CYP1A1 (gene 1543); assay: CLD_CYP1A1_6hr: CellzDirect (CLD) Gene Expression Assay for xenobiotic metabolism (CYP1A1) at 6 hours (AID 2283661);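 on AC50: potency for transcript induction above DMSO vehicle baseline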
# Summary of the method: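 Primary human hepatocytes from two donors, compound versus 0.2% DMSO vehicle. CYP1A1 mRNA measured 6 h after dosing by quantitative nuclease protection assay with chemiluminescent read-out; induction fitted relative to DMSO, cytotoxicity flagged by microscopy.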
# [12] = Tanguay_ZF_120hpf_TR_legacy: (Legacy) Oregon State University Tanguay Lab 120 Hour Post-fertilization zebrafish Assay for Touch Response (AID 2283667)
# Summary of the method: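 Tropical 5D wild-type zebrafish embryos statically exposed to 120 hpf at 28°C, sealed and dark-covered, 0.64% DMSO final; touch response scored as present/absent by brightfield microscopy at 120 hpf. Trimethyltin chloride 5 uM positive control; dead embryos not scored.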
# [13] = Tanguay_ZF_120hpf_PFIN_legacy: (Legacy) Oregon State University Tanguay Lab 120 Hour Post-fertilization zebrafish Assay for Pectoral Fin Malformation (AID 2283648);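 further: each larva judged yes or no for fin defect by brightfield with dead larvae skipped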
# Summary of the method: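 Dechorionated Tropical 5D wild-type zebrafish embryos, one per well, statically exposed from 6 to 120 hpf at 28C with 0.64% DMSO final. Pectoral fin malformation scored present/absent by brightfield at 120 hpf; not scored in dead embryos.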
# [14] = Tanguay_ZF_120hpf_SWIM_legacy: (Legacy) Oregon State University Tanguay Lab 120 Hour Post-fertilization zebrafish Assay for Swim Bladder Malformation (AID 2283654);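 further: swim bladder malformation in each larva scored yes or no under brightfield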
# Summary of the method: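 Dechorionated wild-type Tropical 5D zebrafish embryos, one per well from 6 hpf, were statically exposed at 28C until 120 hpf in 0.64% DMSO. Swim bladder malformation scored as present/absent by brightfield microscopy; not scored in dead larvae.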
# [15] = Tanguay_ZF_120hpf_TRUN_legacy: (Legacy) Oregon State University Tanguay Lab 120 Hour Post-fertilization zebrafish Assay for Truncated Body (AID 2283655)
# Summary of the method: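 Binary presence/absence of truncated body is recorded at 120 hpf by brightfield, with non-mortality endpoints skipped after death. Exposure is static from 6 hpf in sealed dark plates at 28C, using dechorionated wild-type zebrafish, 0.64% DMSO.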
# [16] = CLD_ACTIN_24hr: CellzDirect (CLD) Gene Expression Assay for Baseline Control (Actin) at 24 hours (AID 2283670)
# Summary of the method: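 Primary human hepatocytes dosed over multiple concentrations with 0.2% DMSO vehicle; actin mRNA measured at 24 h by qNPA chemiluminescence. Background control endpoint, fitted as gain of signal versus DMSO.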
# [17] = read-out: xenobiotic metabolism (CYP1A2), CYP1A2 (gene 1544); assay: CLD_CYP1A2_6hr: CellzDirect (CLD) Gene Expression Assay for xenobiotic metabolism (CYP1A2) at 6 hours (AID 2283663);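 on AC50: potency is for induction meaning a rise in mRNA above DMSO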
# Summary of the method: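 Primary human hepatocytes from two donor preparations, dosed daily with multiple concentrations in 0.2% DMSO and harvested at 6 h. CYP1A2 mRNA induction measured by chemiluminescent qNPA, gain of signal fitted against DMSO; cytotoxicity flagged morphologically.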
# [18] = read-out: sulfotransferase (SULT2A), SULT2A1 (gene 6822); assay: CLD_SULT2A_6hr: CellzDirect (CLD) Gene Expression Assay for sulfotransferase (SULT2A) at 6 hours (AID 2283669);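 further: hits raise transcript level above the DMSO vehicle baseline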
# Summary of the method: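 Primary human hepatocytes from two donor preparations were dosed daily with chemicals or 0.2% DMSO and harvested at 6 h. Transcript induction read by qNPA chemiluminescence, fitted for gain of signal relative to DMSO; morphology-based cytotoxicity annotated.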
# Broad substrate specificity ATP-binding cassette transporter ABCG2 (Homo sapiens), sequence (Q9UNQ0 whole entry, looked up): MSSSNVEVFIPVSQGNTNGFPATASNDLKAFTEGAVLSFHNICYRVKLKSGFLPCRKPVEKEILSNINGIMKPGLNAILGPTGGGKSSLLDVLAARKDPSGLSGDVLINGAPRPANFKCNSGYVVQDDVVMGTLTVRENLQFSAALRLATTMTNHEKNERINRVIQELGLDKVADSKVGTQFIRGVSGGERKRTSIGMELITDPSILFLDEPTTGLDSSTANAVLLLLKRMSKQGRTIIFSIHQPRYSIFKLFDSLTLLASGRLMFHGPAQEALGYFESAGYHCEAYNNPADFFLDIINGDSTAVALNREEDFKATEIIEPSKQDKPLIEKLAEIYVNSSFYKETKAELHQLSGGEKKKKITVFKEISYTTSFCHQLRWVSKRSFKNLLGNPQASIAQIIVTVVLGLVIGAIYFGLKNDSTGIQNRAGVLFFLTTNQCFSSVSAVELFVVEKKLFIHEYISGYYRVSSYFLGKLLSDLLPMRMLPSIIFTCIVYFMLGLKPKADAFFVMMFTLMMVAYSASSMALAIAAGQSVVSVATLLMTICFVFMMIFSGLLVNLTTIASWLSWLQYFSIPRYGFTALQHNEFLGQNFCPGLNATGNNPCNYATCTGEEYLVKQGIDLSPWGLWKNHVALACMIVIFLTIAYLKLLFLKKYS
smiles,measurement,setting,value
Nc1c(Cl)c(Cl)nc(C(=O)O)c1Cl,outcome,[1],inactive
same,outcome,[2],inactive
same,outcome,[3],inactive
same,outcome,[4],inactive
same,outcome,[5],inactive
same,outcome,[6],inactive
same,outcome,[7],inactive
same,outcome,[8],inactive
same,outcome,[9],inactive
same,outcome,[10],inactive
same,AC50,[11],20 µM (active)
same,outcome,[12],inactive
Cc1c(COC(=O)[C@@H]2[C@H](/C=C(\Cl)C(F)(F)F)C2(C)C)cccc1-c1ccccc1,outcome,[13],inactive
same,outcome,[1],inactive
same,outcome,[2],inactive
same,outcome,[3],inactive
same,outcome,[14],inactive
same,outcome,[15],inactive
same,outcome,[6],inactive
same,outcome,[9],inactive
same,outcome,[10],inactive
same,outcome,[12],inactive
same,outcome,[16],inactive
CS(=O)(=O)c1cc(C(F)(F)F)ccc1C(=O)c1cnoc1C1CC1,outcome,[13],inactive
same,outcome,[1],inactive
same,outcome,[2],inactive
same,outcome,[3],inactive
same,outcome,[14],inactive
same,outcome,[15],inactive
same,outcome,[17],inactive
same,outcome,[12],inactive
N#Cc1c[nH]cc1-c1cccc2c1OC(F)(F)O2,outcome,[1],inactive
same,outcome,[2],inactive
same,outcome,[3],inactive
same,outcome,[14],inactive
same,outcome,[15],inactive
same,outcome,[12],inactive
Nc1cnn(-c2ccccc2)c(=O)c1Cl,outcome,[1],inactive
same,outcome,[2],inactive
same,outcome,[3],inactive
same,outcome,[14],inactive
same,outcome,[15],inactive
same,outcome,[10],inactive
same,AC50,[11],5.67 µM (active)
same,AC50,[17],9.27 µM (active)
same,outcome,[12],inactive
CCCCC(O)(Cn1cncn1)c1ccc(Cl)cc1Cl (configuration not stated),outcome,[2],inactive
same,outcome,[3],inactive
same,outcome,[14],inactive
same,outcome,[15],inactive
same,outcome,[6],inactive
same,outcome,[9],inactive
same,outcome,[10],inactive
same,outcome,[17],inactive
same,outcome,[12],inactive
same,outcome,[16],inactive
COP(=O)(OC)O/C(C)=C/C(=O)N(C)C,outcome,[1],inactive
same,outcome,[2],inactive
same,outcome,[3],inactive
same,outcome,[14],inactive
same,outcome,[15],inactive
same,outcome,[6],inactive
same,outcome,[9],inactive
same,outcome,[10],inactive
same,outcome,[12],inactive
same,outcome,[18],inactive
same,outcome,[16],inactive
O=C(O)c1c(Cl)ccc2cc(Cl)cnc12,outcome,[1],inactive
same,outcome,[2],inactive
same,outcome,[14],inactive
same,outcome,[6],inactive
same,outcome,[9],inactive
same,outcome,[17],inactive
same,outcome,[12],inactive
same,outcome,[16],inactive
COc1cc(Cl)c(OC)cc1Cl,outcome,[1],inactive
same,outcome,[2],inactive
same,outcome,[3],inactive
same,outcome,[14],inactive
same,outcome,[6],inactive
same,outcome,[9],inactive
same,outcome,[10],inactive
same,outcome,[12],inactive
CC(C)N1C(=O)N(c2ccccc2)CSC1=NC(C)(C)C,outcome,[1],inactive
same,outcome,[2],inactive
same,outcome,[14],inactive
same,outcome,[15],inactive
same,outcome,[6],inactive
same,outcome,[9],inactive
same,outcome,[10],inactive
same,outcome,[11],inactive
same,outcome,[12],inactive
